Tau fibril FP: blocks human tau fibril formation measured by polarization; P10636; K18 P301L tau heparin fibrillization, Alexa594 FP, 6 h; Potency, µM (series often up to 57.7 µM), inactives show at the top dose activity, negative = inhibition, most hits filed as inhibitors; 280,000 compounds, 0.39% hits; AID 1468; also: nearly all actives have a fitted effect of over 55% in size
Target sequence (P10636 561-689 P618L limits assumed): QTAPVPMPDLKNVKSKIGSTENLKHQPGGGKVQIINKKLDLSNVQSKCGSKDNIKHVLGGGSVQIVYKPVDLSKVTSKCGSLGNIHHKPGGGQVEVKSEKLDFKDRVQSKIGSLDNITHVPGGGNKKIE
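Heparin (20 uM) drove fibril formation of recombinant tau K18 P301L, 15 uM unlabeled with 0.24 uM Alexa 594 label, for 6 hr at 37 C in 100 mM sodium acetate pH 7. Fluorescence polarization (555/632 nm) read 1 hr after 30 uM ThT.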
ALDH1A1 inh: inhibitors of human aldehyde dehydrogenase 1A1. P00352. Purified ALDH1A1, NADH fluorescence, propionaldehyde substrate. Potency, µM (series often up to 75.3 µM), without a hit: at the top dose activity, negative = inhibition, most hits filed as inhibitors. 220,000 compounds, 7.3% hits. AID 1030; active = well fitted inhibition curve with a large enough effect, not every such curve was filed as active; inconclusive = small, poorly fitted or top-dose-only effect, or another doubt; inactive = no such curve, though single readings can be large or run the other way;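 also: plate controls were no enzyme wells and a reference inhibitor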
Tau fibril ThT: tau fibrillization inhibition (ThT binding). P10636. recombinant tau K18 P301L, heparin-induced fibrillization, ThT fluorescence. Potency, µM (top dose mostly 57.4 µM), for inactives: at the highest dose activity, negative = inhibition, hits mostly inhibitors. 270,000 compounds, 2.1% hits. AID 1460; also: nearly all actives have a fitted effect of over 55% in size
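Using a mix of unlabeled (15 uM) and Alexa 594-labeled (0.24 uM) tau K18 P301L, heparin-triggered fibrillization over 6 hr at 37 C was scored by ThT fluorescence.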
HPGD block: inhibitors of human 15-hydroxyprostaglandin dehydrogenase (HPGD) | P15428 | purified HPGD, NADH fluorescence kinetic, PGE2 substrate | Potency, µM, without a hit: at the highest dose activity change, negative = inhibition, hits mostly inhibitors | 150,000 compounds, 4.3% hits; active = well fitted inhibition curve with a large enough effect, not every such curve was filed as active; inconclusive = small, poorly fitted or top-dose-only effect, or another doubt; inactive = no such curve, though single readings can be large or run the other way
Target sequence (P15428 whole entry, looked up): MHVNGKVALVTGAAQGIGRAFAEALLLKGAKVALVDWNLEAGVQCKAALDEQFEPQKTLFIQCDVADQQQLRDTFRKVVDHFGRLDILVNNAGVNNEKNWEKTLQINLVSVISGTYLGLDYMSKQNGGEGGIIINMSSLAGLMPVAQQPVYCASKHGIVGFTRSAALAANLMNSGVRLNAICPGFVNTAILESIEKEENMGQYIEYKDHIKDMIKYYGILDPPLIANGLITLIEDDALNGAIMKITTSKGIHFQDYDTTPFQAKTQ
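20 nM HPGD preincubated 15 min at room temperature with compound in 50 mM Tris-HCl pH 8, 0.01% Tween 20. Started with 1 mM NAD+ and 30 uM prostaglandin E2; NADH fluorescence (360/450 nm) read 5 times over 30-s intervals, last minus first.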
JMJD2E inh: JMJD2E (human) inhibition; AID 2147; B2RXH2; Potency, µM (top dose mostly 57.1 µM), for inactives: at the top dose activity change, negative = inhibition, usual class: inhibitors; 230,000 compounds, 1.6% hits; JMJD2E catalytic domain, FDH-coupled NADH fluorescence (FDH is formaldehyde dehydrogenase);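 also: 0% = wells with enzyme and -100% = buffer wells without enzyme; nearly all actives have a fitted effect of over 50% in size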
Tau fluor cs: counter-screen for tau fibril formation inhibitors. tau K18 P301L (four-repeat tau fragment) Alexa594 fluorescence, heparin fibrillization. Potency, µM (top dose mostly 57.7 µM), inactives show at the highest dose activity change, negative = decrease. 280,000 compounds, 0.93% hits; also: nearly all actives have a fitted effect of over 55% in size
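Human K18 P301L tau (15 uM unlabeled plus 0.24 uM Alexa 594-labeled, final) in 100 mM sodium acetate pH 7 was mixed with compound and 20 uM heparin and incubated 6 hr at 37 C.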
Active calls of the source: *; ? = inconclusive; . = no result shown; [ ] = another dose, or the depositor's remark. Sampled rows, rich in hits. Any-hit rate of the full collection: about 9.9%. Unless noted, calls follow the shape of the dose curve; as a rule, active = well fitted curve in the direction sought with a large enough effect; inconclusive = small, poorly fitted or top-dose-only effect, or another doubt; inactive = no such curve, though single readings can be large; an effect the other way counts as inactive or inconclusive. Unless noted, % is scaled to controls: 0 for no effect and ±100 for the full control effect; potency is read from the fitted curve at half-maximal effect.

SMILES	Tau fibril FP	ALDH1A1 inh	Tau fibril ThT	HPGD block	JMJD2E inh	Tau fluor cs
COc1cc(CNCCc2c[nH]c3ccccc23)cc(Cl)c1OCC(N)=O	-5%	16µM*	-16%	.	-30%	-12%
COc1cccc(OCC(=O)NC2CC(=O)N(c3cccc(OC)c3)C2)c1 (stereo unspecified)	-1%	.	-14%	.	.	-15%
CC(C)[C@@H]1[C@H]2CC[C@H](C2)[C@H]1N	0%	-4%	-6%	1%	-28%	-13%
Cc1cccc(NC(=O)/C(C#N)=C/c2ccc(Sc3ccccc3)o2)c1C	-14%	6%	-13%	-1%	9%	-12%
COc1ccc(CCN2C(=S)N(C)C(=O)C2CC(=O)Nc2ccc(OC)cc2)cc1 (stereo unspecified)	?	4.5µM*	-10%	.	-5%	?
CNc1ccnc(-c2ccccc2C)n1	.	-5%	.	.	.	.
O=C(CSc1nnc(NC(=O)C2CCC2)s1)Nc1ccc(N2CCOCC2)cc1	6%	?	6.3µM*	-11%	2%	-29%
CC(=O)c1ccc(C(=O)N(Cc2cccnc2)c2nc3c(C)c(C)ccc3s2)cc1	-5%	.	?	.	.	-18%
COc1ccc(C(=O)Nc2ccc(N3CCCC3)cc2)cc1	7%	?	7.9µM*	-9%	-6%	16µM*[quencher]
Cc1ccc(CSCCNC(=O)/C=C/c2ccccc2Cl)cc1	-14%	4.5µM*	0%	8.9µM*	-7%	-30%
CCC/C=C(\CCC)C(NP(=O)(c1ccccc1)c1ccccc1)c1ccc(C(F)(F)F)cc1 (stereo unspecified)	9%	-9%	-7%	-27%	-18%	-4%
COCCn1c(C)cc(C2=NNC(=Nc3ccc(OC)cc3)SC2)c1C	-8%	10µM*	?	-16%	?	-20%
CCCCN(CC)CCCNC(=O)C1CCN(c2ncnc3c2sc2cccc(F)c23)CC1	-1%	?	-8%	.	-21%	-7%
CN(C)C(=O)c1ccc(NC(=O)c2cncc(Br)c2)cc1	4%	6%	-2%	-25%	6%	0%
O=C(CSCc1ccccc1Cl)N/N=C/c1ccco1	0%	25µM*	-6%	.	10%	-3%
Cc1ccc(N=Nc2c(N)[nH]n3c(=O)c4c(nc23)CCCC4)cc1	2%	10%	1.4µM*	-5%	-6%	-13%
COc1ccc(OCCNc2c([N+](=O)[O-])c(=O)oc3ccccc23)cc1	-12%	3%	-8%	.	-3%	-15%
Cc1ccc(CNC(=O)[C@H](C)[C@H]2C[C@]2(C)[C@H](NC(=O)OCc2ccccc2)c2ccccc2)c(F)c1F	-2%	3.2µM*	-9%	-34%	-3%	-10%
Cc1ccc(NC(=O)Nc2nnc(N3CCCCC3)s2)c(C)c1	-7%	.	-4%	.	.	-10%
CCOC(=O)N1CCN(C2CC(=O)N(c3ccc(Cl)c(Cl)c3)C2=O)CC1 (stereo unspecified)	9%	14µM*	-3%	?	1%	-1%
C/C(=C/c1oc2ccc(O)cc2c1[N+](=O)[O-])N(C)C	-12%	-15%	4µM*	-12%	?	?
N#C/C(=C/c1ccc(-c2ccc(Br)cc2)o1)C(=O)NC1CCCCC1	6%	1.1µM*	?	-15%	-24%	?
COc1ccc(S(=O)(=O)N2CN(Cc3ccco3)c3nc4ccccc4nc32)cc1	?	?	22µM*	?	?	-30%
CC(C)(C)c1ccc(Cn2ccc(-c3ccc4c(c3)OCO4)n2)cc1	-2%	4µM*	-12%	-19%	-14%	-21%
Cc1ccc2c(c1)nnn2C1CCN(C(=O)C2CCCCC2)CC1	7%	7.9µM*	-3%	-5%	7%	2%
SMILES	Tau fibril FP	ALDH1A1 inh	Tau fibril ThT	HPGD block	JMJD2E inh	Tau fluor cs
NC(=O)c1c(NC(=O)c2noc3c2CCCC3)sc2c1CCCC2	?	.	28µM*	.	.	-26%
Cc1ccccc1CSCCNC(=S)Nc1ccccc1	-4%	-10%	-4%	.	0%	-22%
CCOC(=O)c1ccc(NC(=S)NCCc2ccc(F)cc2)cc1	28µM*	10%	6%	.	13%	?
CN1/C(=C\C(=O)CSc2nnc(NCc3ccccc3)s2)C(C)(C)c2ccccc21	13%	-8%	?	-21%	-3%	-12%
O=C(Nc1ccc(OC(F)(F)F)cc1)Nc1cccnc1	-13%	8%	6%	.	-3%	-21%
CCN(CC)c1ccc(C2Nc3cccc4cccc(c34)N2)c(O)c1	-16%	?	16µM*	-17%	4%	14µM*[quencher]
Cc1cccc(-c2nc3cc(NC(=O)COc4ccccc4F)ccc3o2)c1	-13%	.	?	.	.	-20%
Cc1cc(C)c2c(=O)n(CC(=O)Nc3cccc(Cl)c3C)sc2n1	20µM*	.	.	.	?	?
O=C(NCCc1ccccc1)c1cc2sccc2n1Cc1ccc(F)cc1	-17%	.	-6%	.	.	-22%
CCS(=O)(=O)c1c(Nc2ccc(F)c(Cl)c2)sc(C(=O)c2ccccc2)c1N	-10%	.	?	.	.	?
Cc1cccc(C(=O)NNC(=O)c2cccc(C)c2)c1	4%	1%	4%	-1%	5%	6%
O=[N+]([O-])c1ccccc1-c1ccc(C(=S)N2CCCC2)o1	?	2.2µM*	16µM*	.	25µM*	?
CCOc1ccccc1NC(=O)C1=C(C)Nc2ncnn2C1c1ccc(C)o1 (stereo unspecified)	2%	.	-1%	.	.	-4%
COc1ccc(-c2nn(CCC#N)cc2/C=N/O)cc1	8%	-2%	-5%	.	2%	1%
O=C(Nc1ccc(N2CCOCC2)cc1)c1ccc2nc(-c3ccco3)c(-c3ccco3)nc2c1	-6%	3%	2.5µM*	-9%	4%	?
O=C(CCl)NCCN1C(=O)S/C(=C\c2cccnc2)C1=O	-15%	1.6µM*	?	.	-4%	-7%
CCc1ccc(NC(=O)Cc2c(C(=O)O)c(C)cn2C)cc1	6%	.	-6%	.	.	-12%
Cc1ccc(S(=O)(=O)Nc2cc(C(=O)N3CCOCC3)ccc2N2CCCCC2)cc1	-2%	?	-8%	0%	-4%	-6%
COc1ccc(C2C(C(=O)c3ccco3)=C(O)C(=O)N2CCc2ccccc2)cc1OC (stereo unspecified)	-2%	-5%	-11%	-12%	?	-4%
CCOc1ccc(OCCSc2nnnn2-c2ccccc2)cc1	7%	14µM*	-15%	-13%	0%	-17%
O=C(CSc1nnc(-c2ccco2)n1Cc1ccccc1)c1ccccc1	-12%	?	-14%	28µM*	-5%	-8%
O=C(COc1ccc2ccccc2c1)NNC(=O)c1ccc([N+](=O)[O-])cc1	11%	8%	?	.	-16%	?
Cc1sc2nc(C3CC3)nc(NCCNS(C)(=O)=O)c2c1C	-6%	32µM*	?	-2%	-7%	-17%
COc1ccccc1NC(=S)NC(=O)CCCOc1ccc(Cl)cc1Cl	?	11µM*	-18%	-18%	-1%	?
